ABHD5 PLIN5 PPI – inhibitors of human ABHD5-perilipin-5 interaction; Split G. princeps luciferase complementation, luminescence, 4 h; inhibition, % at 4 µM; 0.78% of 360,000 active;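 active = inhibition above the mean inhibition across every tested compound plus 3 SD, cut at about 22% in these data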;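 note: 0% = DMSO only wells and the 100% control is not disclosed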
PRMT1 FP inh – inhibitors of human PRMT1 | Q99873 | inhibition, % at 2.79 µM | recombinant PRMT1, activity-based probe fluorescence polarization | 1.3% of 370,000 active;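 active = inhibition above about 21% made by adding two undisclosed values, limit read from the data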
Exocytosis inh – lytic granule exocytosis inhibition; TALL-104 LAMP-1 surface exposure, flow cytometry; cells stimulated with thapsigargin and PMA; 0.66% of 360,000 active; AID 651702; inhibition, % at 10 µM;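 active = inhibition above about 55%, limit read from the data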
TLR9-MyD88 inh – TLR9-MyD88 interaction inhibition. CHO BLA complementation TLR9-MyD88, CCF4 FRET ratio. inhibition, % at 4.98 µM. 0.21% of 340,000 active;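 active = inhibition above the mean over all tested compounds plus 3 SD, cut at about 21% in these data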;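 note: 0% = DMSO only wells and 100% = clavulanate BLA inhibitor control wells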
TLR4-MyD88 BLA – blocks binding of human TLR4 to MyD88; O00206+Q99836; HeLa CL3-4 TLR4/MyD88 BLA complementation, FRET ratio; inhibition, % at 8.4 µM; 0.18% of 200,000 active; in the data active = inhibition above about 25%;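 note: 0% = vehicle and 100% = reference inhibitor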
NOD2-RIPK2 inh – inhibitors of human NOD2-RIPK2 interaction; 0.38% of 360,000 active; O43353; CHO BLA complementation NOD2-RIPK2, CCF4 ratio; inhibition, % at 4.98 µM; in the data active = inhibition above about 21%;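 note: 0% = vehicle only and 100% = reference blocker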
TLR9-MyD88 cf – TLR9-MyD88 interaction inhibition, confirmation | shares compounds with TLR9-MyD88 inh | CHO TLR9/MyD88 BLA complementation, CCF4 FRET ratio | inhibition, % at 4.98 µM | 51% of 680 active;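 active = mean inhibition across three repeats above about 21% taken from the earlier screen, limit read from the data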;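 note: blue over green emission ratio reports constitutive TLR9 MyD88 association via BLA complementation; 0% = DMSO vehicle wells and 100% = clavulanate BLA inhibitor wells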
Target sequence (Q9NR96 whole entry, looked up): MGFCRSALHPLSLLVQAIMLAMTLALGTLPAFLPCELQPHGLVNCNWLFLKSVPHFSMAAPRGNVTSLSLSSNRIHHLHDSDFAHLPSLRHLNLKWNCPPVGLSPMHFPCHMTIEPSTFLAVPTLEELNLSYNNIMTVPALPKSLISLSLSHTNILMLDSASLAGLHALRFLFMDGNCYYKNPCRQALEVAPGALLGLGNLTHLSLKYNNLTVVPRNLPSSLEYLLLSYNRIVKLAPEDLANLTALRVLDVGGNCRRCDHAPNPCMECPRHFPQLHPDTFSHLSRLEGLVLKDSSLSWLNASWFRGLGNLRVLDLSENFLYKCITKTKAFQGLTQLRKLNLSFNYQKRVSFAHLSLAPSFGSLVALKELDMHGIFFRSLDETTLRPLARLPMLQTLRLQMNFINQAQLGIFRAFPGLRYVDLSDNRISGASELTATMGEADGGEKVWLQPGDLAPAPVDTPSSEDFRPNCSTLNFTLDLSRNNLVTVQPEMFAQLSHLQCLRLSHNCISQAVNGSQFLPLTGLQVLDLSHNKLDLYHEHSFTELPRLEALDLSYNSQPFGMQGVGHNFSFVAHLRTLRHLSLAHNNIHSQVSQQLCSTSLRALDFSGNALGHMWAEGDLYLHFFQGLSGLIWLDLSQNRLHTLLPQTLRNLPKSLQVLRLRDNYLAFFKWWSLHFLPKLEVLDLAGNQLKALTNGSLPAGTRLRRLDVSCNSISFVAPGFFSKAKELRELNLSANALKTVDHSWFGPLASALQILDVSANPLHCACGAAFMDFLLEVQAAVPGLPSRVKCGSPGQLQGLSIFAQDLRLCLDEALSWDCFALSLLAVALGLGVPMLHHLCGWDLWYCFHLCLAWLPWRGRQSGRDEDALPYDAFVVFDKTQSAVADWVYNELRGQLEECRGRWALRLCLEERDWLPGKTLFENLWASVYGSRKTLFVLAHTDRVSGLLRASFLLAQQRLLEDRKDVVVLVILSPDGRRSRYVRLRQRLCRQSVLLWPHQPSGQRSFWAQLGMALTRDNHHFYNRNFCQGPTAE
BLA counter-1 – non-selective beta-lactamase inhibitors in TLR9-MyD88 counter-screen; shares compounds with TLR9-MyD88 inh; CHO-BLA cells, CCF4 FRET ratio, BLA reporter; inhibition, % at 4.98 µM; 7% of 680 active; AID 540251;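 active = mean inhibition above a 50% cutoff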;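 note: counterscreen of TLR9-MyD88 hits on CMV-driven BLA in CHO-K1 cells; 0% = DMSO alone and 100% = clavulanate blocking BLA; higher means less blue over green ratio so more BLA blockade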
TLR9 CHO tox – CHO cell toxicity counter-screen for TLR9-MyD88 inhibitors. shares compounds with TLR9-MyD88 inh. TLR9-MyD88 CHO cells cytotoxicity, luminescence. inhibition, % at 4.98 µM. 39% of 680 active; in the data active = inhibition above about 11%
ABHD5-PLIN5 conf – confirmation of human ABHD5-PLIN5 interaction inhibitors; biochemical ABHD5-PLIN5 interaction, luminescence; 67% of 2,200 active; AID 651612; inhibition, % at 4 µM; shares compounds with ABHD5 PLIN5 PPI; in the data active = inhibition above about 23%;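 note: 0% = DMSO vehicle wells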
HNF4 split-luc – HNF4 split-luciferase signal hit, counter-screen | inhibition, % at 4 µM | HNF4 dimerization, luminescence, biochemical | AID 651674 | shares compounds with ABHD5 PLIN5 PPI | 77% of 2,200 active;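 active = mean inhibition across replicate wells exceeding the computed hit threshold, cut at about 13% in these data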;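 note: light from luciferase halves that rejoin when HNF4 fusion proteins dimerize; 0% = DMSO only wells and the 100% control is not given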
NOD2-RIPK2 conf – confirmation of human NOD2-RIPK2 interaction inhibitors. 70% of 1,200 active. inhibition, % at 4.98 µM. CHO cells, NOD2-RIPK2 BLA complementation, CCF4 FRET. shares compounds with NOD2-RIPK2 inh. AID 624370;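 active = mean inhibition across replicates above a set limit taken from the earlier primary screen, cut at about 21% in these data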;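 note: 0% = DMSO-only wells and the high end = clavulanate BLA-blocked wells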
BLA counter-2 – NOD2-RIPK2 counterscreen BLA reporter activity | shares compounds with NOD2-RIPK2 inh | CHO BLA reporter, CCF4 FRET ratio | inhibition, % at 4.98 µM | 57% of 1,200 active;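 active = mean inhibition above the low-control mean inhibition plus three low-control SD, cut at about 11% in these data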;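 note: 0% = DMSO only wells and 100% = clavulanate high control wells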
Numbers without * were called inactive; x = no result given; ! = not confirmed by another sample. Sampled rows, rich in hits. Any-hit rate of the full collection: about 2.6%.

SMILES	ABHD5 PLIN5 PPI	PRMT1 FP inh	Exocytosis inh	TLR9-MyD88 inh	TLR4-MyD88 BLA	NOD2-RIPK2 inh	TLR9-MyD88 cf	BLA counter-1	TLR9 CHO tox	NOD2-RIPK2 conf	BLA counter-2	others
O=C(CSc1cc(Cl)ccc1Cl)NC1CCCC1	2	-2	9	-7	x	0	x	x	x	x	x
O=C(CNS(=O)(=O)c1cccs1)N1CCN(c2ncccn2)CC1	x	-2	x	x	x	x	x	x	x	x	x
O=[N+]([O-])c1c(Nc2ccc(O)cc2)cc(Cl)c2nonc12	58*	77*	-13	49*	x	122*	60*	-17	97*	120*	25*	ABHD5-PLIN5 conf=83*;HNF4 split-luc=101*
CC(Oc1ccc(C(=O)c2ccccc2)cc1)C(=O)N1CCOCC1 (configuration not stated)	-11	2	-3	-5	x	8	x	x	x	x	x
CCN(CC)CCNC(=O)c1ccc(NCN2C(=O)NC(c3ccccc3)(c3ccccc3)C2=O)cc1	x	-5	x	x	x	x	x	x	x	x	x
NC(=O)Nc1ccccc1C(=O)N1CCC(O)(c2ccc(Cl)cc2)CC1	-2	x	0	-2	-1	6	x	x	x	x	x
c1ccc(Nc2cccc3c(Nc4ccccc4)cccc23)cc1	-18	10	-2	8	x	-3	x	x	x	x	x
CCn1c(=O)c([N+](=O)[O-])c(Cl)c2ccccc21	41*	x	24	44*	9	88*	62*	9	96*	96*	22*	ABHD5-PLIN5 conf=71*;HNF4 split-luc=95*
O=[N+]([O-])c1ccc(N/N=C/C=C/c2ccco2)cc1	4	13	20	40*	x	55*	37*	39	-3	63*	68*
COc1cc(NS(=O)(=O)c2ccc(C)cc2)c2ncccc2c1	-3	-6	1	22*	22	51*	18	10	102*	45*	11*
CCOC(=O)CN1C(=O)[C@]2(OCCC=C[C@H]2C)c2c(Br)cccc21	x	-1	x	x	x	x	x	x	x	x	x
COc1ccc(NC(=O)/C(Cl)=C(/Cl)S(=O)Cc2ccc(Cl)cc2)cn1 (configuration not stated)	96*	32*	23	54*	25	68*	56*	36	99*	x	x
C=CCN1C(=O)[C@H](CC(=O)NCC23CC4CC(CC(C4)C2)C3)[C@@]2(C(=O)OC)CCCCC=C12	x	-3	x	x	x	x	x	x	x	x	x
Cc1ccc(C2=CC(c3ccc(C)cc3)n3ncnc3N2)cc1 (configuration not stated)	5	7	-2	26*	x	46*	15	18	-5	33*	35*
O=C(OCn1ncc(Cl)c(Cl)c1=O)c1cccc(C(F)(F)F)c1	4	x	9	30*	17	48*	24*	12	97*	x	x
COc1cc2c(c3c1c(=O)c1ccccc1n3C)C=CC(C)(C)O2	x	0	x	x	x	x	x	x	x	x	x
Cc1ccccc1NC(=O)Cc1nc(COC(=O)c2ccc(S(C)(=O)=O)c([N+](=O)[O-])c2)cs1	27*	x	3	25*	x	45*	17	6	84*	50*	11*	ABHD5-PLIN5 conf=35*;HNF4 split-luc=42*
COC(=O)c1cn[nH]c1NC(=S)Nc1ccc(C)cc1Cl	2	9	2	23*	-8	50*	8	4	4	27*	12*
COc1cc(C2CC(c3c(C)cc(C)[nH]c3=O)=NN2c2ccccc2F)cc(OC)c1OC (configuration not stated)	4	-2	-19	23*	x	41*	17	18	4	35*	47*
COc1cc2ccc(=O)oc2c(O[C@@H]2O[C@H](CO)[C@@H](O)[C@H](O)[C@H]2O)c1O	4	0	6	40*	x	45*	24*!	32	-1	49*	59*
COc1cc(/C=C/C(O)=C/C(=O)/C=C/c2ccc(O)cc2)ccc1O	9	-8	-3	34*	x	49*	25*	22	-1	57*	56*
Cc1ccc(C(=O)N2CC(C)CC(C)C2)cc1NC1=NC2CS(=O)(=O)CC2S1 (configuration not stated)	-1	-6	0	4	x	-8	x	x	x	x	x
O=C(Nc1ccc(Cl)cc1)Nc1cccc2nsnc12	-2	3	22	21*	x	21*	15	15	0	35*	36*
O=C1/C(=C\c2ccc([N+](=O)[O-])cc2)CCc2ccccc21	9	-2	-2	-4	11	-8	x	x	x	x	x
COC(=O)/C=C/c1ccc2c(c1)S(=O)(=O)N(Cc1ccc(OC)cc1)[C@H]2CC(=O)OC	5	0	0	3	x	-10	x	x	x	x	x
SMILES	ABHD5 PLIN5 PPI	PRMT1 FP inh	Exocytosis inh	TLR9-MyD88 inh	TLR4-MyD88 BLA	NOD2-RIPK2 inh	TLR9-MyD88 cf	BLA counter-1	TLR9 CHO tox	NOD2-RIPK2 conf	BLA counter-2	others
CCc1cc2c(=O)nc3n(c2s1)Cc1ccccc1/C3=C(/O)c1ccc(F)cc1	6	2	6	23*	-5	23*	-1	1	2	2	0
Nc1ccc2nc(-c3ccccc3)c(-c3ccccc3)nc2c1	-19	13	14	38*	x	44*	33*	35	2	60*	68*
OCCCc1nc2n(n1)C(c1ccccc1)C=C(c1ccc(F)cc1)N2 (configuration not stated)	2	10	-1	39*	5	51*	21*	24	3	40*	45*
COc1ccc(/C=C2\SC(=S)N(CCC(=O)NCCCN3CCOCC3)C2=O)cc1	8	7	34	6	x	-18	x	x	x	x	x
O=[N+]([O-])c1ccc(N(c2ccccc2)c2ccccc2)cc1	-5	-1	2	39*	24	58*	32*	34	6	62*	61*
COc1ccc2ccccc2c1/C=N/NC(=O)c1sc(N)c(C#N)c1C	0	2	9	21*	-4	22*	8	0	5	3	5
COc1cc(NC(=O)NS(=O)(=O)c2ccc(C)cc2)cc(OC)c1	-3	-1	1	4	12	-11	x	x	x	x	x
